Reference: PubChem BioAssay (NCATS)
Records with an inconclusive call do not appear. Where a call stands in place of a potency, no number is given. Active and inactive are the calls of the source. Calls come from the whole dose curve; as a rule, active = well fitted curve in the direction sought with a large enough effect; inconclusive = small, poorly fitted or top-dose-only effect, or another doubt; inactive = no such curve, though single readings can be large; an effect the other way counts as inactive or inconclusive.

Key:
[1] = molecular target: Glutathione peroxidase 1 (Homo sapiens) (UniProt P07203); assay: Primary qHTS Assay for Inhibitors of Recombinant Selenoprotein Glutathione Peroxidase 1 (GPX1) (AID 1845191); settings: recombinant GPX1, GR-coupled NADPH fluorescence, 15 min; series mostly up to 48.8 µM; note: nearly all actives have a fitted effect of over 65% in size; note: potency is the fitted concentration of half-maximal effect
Glutathione peroxidase 1 (Homo sapiens), sequence (P07203 whole entry, looked up): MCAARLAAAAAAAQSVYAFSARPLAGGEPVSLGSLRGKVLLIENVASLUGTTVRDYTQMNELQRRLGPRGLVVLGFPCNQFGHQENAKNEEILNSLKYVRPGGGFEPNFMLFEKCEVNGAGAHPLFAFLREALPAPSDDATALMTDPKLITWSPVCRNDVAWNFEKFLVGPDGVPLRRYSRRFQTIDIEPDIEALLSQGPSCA
Procedure, shortened: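 10 nM GPX1 + cpd, 30 min RT; start w/ 1 mM GSH, 0.5 mM cumene hydroperoxide, 0.5 mM NADPH, 100 nM GR, 0.01% BSA; buffer 50 mM Tris-HCl pH 7.5, 2 mM EDTA, 150 mM NaCl; Fl 340/450, 0 & 15 min.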

[2] = molecular target: Luciferin 4-monooxygenase (Photinus pyralis) (UniProt P08659); assay: Primary firefly luciferase (FLuc) qHTS assay for identification of artifact compounds. (AID 1845220); settings: purified firefly luciferase, luminescence, 5 min; series mostly up to 54.1 µM; note: nearly all actives have a fitted effect of over 60% in size; note: potency is the fitted concentration of half-maximal effect
Procedure, shortened: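 Compounds sat 15 min at room temperature with 10 uM luciferin and 10 uM ATP (pH 7.6 Tris acetate). Firefly luciferase (10 nM final) was then added, and luminescence was read 5 min later. Data normalized to no-enzyme and DMSO controls were Hill-fitted.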

[3] = tested on: Nanoluciferase (engineered Oplophorus gracilirostris luciferase); assay: Primary Nanoluciferase (NLuc) qHTS assay for identification of artifact compounds. (AID 1845222); settings: NLuc-conditioned medium, Nano-Glo luminescence, 5 min; series mostly up to 54.1 µM
Procedure, shortened: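 Luminescence from secreted NLuc (filtered, 1:55-diluted S16 cell medium) read 5 min after Nano-Glo substrate; compounds preincubated 15 min, RT. Hill fits of inhibition normalized to DMSO and no-enzyme.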

[4] = Primary redox qHTS assay for identification of artifact compounds. (AID 1845223); settings: Amplex Red/HRP redox cycling with DTT, fluorescence; series mostly up to 53.8 µM
Procedure, shortened: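 Amplex Red (25 uM) and HRP (250 mU/mL) in HBSS, with compounds for 15 min, then 250 uM DTT for 30 min, room temperature, dark. Fluorescence 525/598 nm read; normalized to DMSO and 10 uM DA3003; Hill fit.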

[5] = Primary fluorescence-based thiol-reactive (MSTI) qHTS assay for identification of artifact compounds. (AID 1845221); settings: MSTI thiol-reactivity probe, 1 h; series mostly up to 53.8 µM; note: nearly all actives have a fitted effect of over 65% in size; note: potency is the fitted concentration of half-maximal effect
Procedure, shortened: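 One-hour, room-temperature, dark incubation of compound with 4 uM MSTI in PBS (pH 7.4, 2% DMSO) precedes a fluorescence read at 525 nm excitation, 598 nm emission; Hill-equation fitting yields concentration-response values.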

[6] = molecular target: Phospholipid hydroperoxide glutathione peroxidase GPX4 (Homo sapiens) (UniProt P36969); assay: Primary qHTS Assay for Inhibitors of Recombinant Selenoprotein Glutathione Peroxidase 4 (GPX4) (AID 1845192); settings: recombinant GPX4, GR-coupled NADPH fluorescence, 15 min; series mostly up to 50 µM; note: nearly all actives have a fitted effect of over 65% in size; note: potency is the fitted concentration of half-maximal effect
Phospholipid hydroperoxide glutathione peroxidase GPX4 (Homo sapiens), sequence (P36969 whole entry, looked up): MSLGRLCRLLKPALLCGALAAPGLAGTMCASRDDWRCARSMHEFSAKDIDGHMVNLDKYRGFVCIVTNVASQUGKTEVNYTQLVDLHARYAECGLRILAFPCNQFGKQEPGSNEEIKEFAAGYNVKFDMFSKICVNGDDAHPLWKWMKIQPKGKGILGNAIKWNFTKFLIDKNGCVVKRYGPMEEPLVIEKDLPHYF
Procedure, shortened: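 NADPH consumption, followed by fluorescence at 340/450 nm between 0 and 15 min, reports GPX4 activity via coupled glutathione reductase (100 nM). Enzyme 200 nM was pre-exposed to compound 30 min; 0.5 mM cumene hydroperoxide and 1 mM GSH served as substrates.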

For `COc1ccc2nc3n[nH]c(C)c3c(NCCOCCO)c2c1`, which Potency [1] is on record?
The Potency was “inactive”.

What about the Potency [2] of the same molecule?
The Potency was “inactive”.

What about the Potency [3] of the same molecule?
Its Potency is “inactive”.

And the Potency [4]?
The Potency was “inactive”.

With `Cc1onc(-c2ccccc2)c1C(=O)N1CCN(c2ccc([N+](=O)[O-])cc2Cl)CC1` as the molecule, how does the Potency [1] read?
Its Potency is “inactive”.

What about the Potency [2] of the same molecule?
Its Potency is “inactive”.

What about the Potency [3] of the same molecule?
Its Potency is “inactive”.

And the Potency [4]?
Its Potency is “inactive”.

With `CN(C)C(=O)Nc1cc(-c2ccccc2)ccc1N(C)C` as the molecule, how does the Potency [1] read?
The Potency was “inactive”.

What about the Potency [5] of the same molecule?
The Potency was 2.38 µM (active).

What about the Potency [3] of the same molecule?
Its Potency is “inactive”.

And the Potency [4]?
The Potency was “inactive”.

Which Potency [1] does the source give for `C/C=C/C=C/c1cc2c(C=O)c(O)c(CC=C(C)C)cc2o1` here?
Its Potency is “inactive”.

And the Potency [5]?
The Potency was 21.2 µM (active).

And the Potency [3]?
The Potency was “inactive”.

And the Potency [4]?
Its Potency is “inactive”.

With `COC(=O)N1CC2(CC2)C[C@H](C(=O)NO)[C@H]1C(=O)N1CCN(c2ccccc2)CC1` as the molecule, how does the Potency [6] read?
Its Potency is “inactive”.

Which results are given for `C[C@@H]1CC[C@@]23CC[C@]4(C)[C@@](C=CC5[C@@]6(C)CC[C@H](O)C(C)(C)C6CC[C@]54C)(OC2=O)C3[C@H]1C` (some centres undefined)?
Potency [1]: inactive; Potency [2]: inactive; Potency [3]: inactive; Potency [4]: inactive

For `CC(=O)S[C@@H]1CC2=CC(=O)CC[C@]2(C)[C@H]2CC[C@@]3(C)[C@@H](CC[C@@]34CCC(=O)O4)[C@H]12`, which Potency [6] is on record?
The Potency was “inactive”.

With `C=C1C(=O)OC2/C=C(\C)CC/C=C(\C=O)C(OC)C(OC(=O)C(C)CC)C12` (centres undefined) as the molecule, how does the Potency [1] read?
The Potency was “inactive”.

And the Potency [2]?
Its Potency is “inactive”.

What about the Potency [3] of the same molecule?
Its Potency is “inactive”.

What about the Potency [4] of the same molecule?
Its Potency is “inactive”.

For `S=C(c1ccc(-c2ccc(Cl)c(Cl)c2)o1)N1CCCCC1`, which Potency [1] is on record?
Its Potency is 25.5 µM (active).

And the Potency [2]?
The Potency was 1.69 µM (active).

And the Potency [3]?
The Potency was “inactive”.

What about the Potency [4] of the same molecule?
The Potency was “inactive”.

What does the source list for `CCc1c(Cl)c(O)c(Cl)c(O)c1C(=O)O[C@H]1[C@H](O)[C@H](OC)[C@H](OC/C2=C\C=C\C[C@H](O)/C(C)=C\[C@H](CC)[C@@H](O[C@@H]3OC(C)(C)[C@@H](OC(=O)C(C)C)[C@H](O)[C@@H]3O)/C(C)=C/C(C)=C/C[C@@H]([C@@H](C)O)OC2=O)O[C@@H]1C`?
Potency [1]: inactive; Potency [3]: inactive

Which Potency [6] does the source give for `O=C(CCCN1CCC(n2c(=S)[nH]c3ccccc32)CC1)c1ccc(F)cc1` here?
Its Potency is 4.47 µM (active).

For `COc1cc2ncnc(Nc3ccc(F)c(Cl)c3)c2cc1O`, which Potency [1] is on record?
The Potency was “inactive”.

What about the Potency [2] of the same molecule?
Its Potency is “inactive”.

And the Potency [4]?
Its Potency is “inactive”.

For `CNC(=O)[C@@H](c1ccccc1)N1CCc2cc(OC)c(OC)cc2[C@@H]1CCc1ccc(C(F)(F)F)cc1`, which Potency [1] is on record?
Its Potency is “inactive”.

And the Potency [5]?
Its Potency is “inactive”.

What about the Potency [3] of the same molecule?
Its Potency is “inactive”.

And the Potency [4]?
The Potency was “inactive”.

Which Potency [1] does the source give for `CCCn1cc2c(nc(NC(=O)Nc3ccc(OC)cc3)n3nc(-c4ccco4)nc23)n1` here?
The Potency was “inactive”.

And the Potency [2]?
Its Potency is “inactive”.

And the Potency [3]?
Its Potency is “inactive”.

What about the Potency [4] of the same molecule?
Its Potency is “inactive”.
